According to PubChem BioAssay (NCATS):
Several values for one entry are separate records, joined by “and”; a condition that tells them apart may be missing. Equal values may be shown once. Unmarked numbers belong to inactive results. Inconclusive results are not listed. Entries that show only a call come without a potency. Activity calls are given as the source filed them. Unless noted, calls follow the shape of the dose curve; as a rule, active = well fitted curve in the direction sought with a large enough effect; inconclusive = small, poorly fitted or top-dose-only effect, or another doubt; inactive = no such curve, though single readings can be large; an effect the other way counts as inactive or inconclusive.

Key:
[1] = qHTS for Inhibitors of Plasmodium falciparum (DD2) proliferation (AID 504314);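 also: parasite DNA measured by SYBR Green fluorescence after red cell lysis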
How it was run: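 Quantitative HTS growth inhibition: SYBR Green I binding to parasite DNA after 72 h drug exposure of infected erythrocytes (0.3% parasitemia, 2.5% hematocrit). Signals normalized per plate to inhibitor and vehicle wells.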

[2] = qHTS for Inhibitors of Plasmodium falciparum (GB4) proliferation (AID 504315); also: nearly all actives have a fitted effect of over 50% in size
How it was run: (§1)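 Erythrocytes infected with P. falciparum line (0.3% parasitemia, 2.5% hematocrit final) incubated with compounds 72 h at 37 °C, 5% CO2; SYBR Green lysis buffer added, fluorescence read next day. Normalized to 0.29 uM artemisinin and DMSO.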

[3] = qHTS for Inhibitors of Plasmodium falciparum (7G8) proliferation (AID 504316); also: nearly all actives have a fitted effect of over 65% in size; also: potency is read from the fitted curve at half-maximal effect; as to activity change, negative = inhibition: series mostly up to about 6.7 µM
How it was run: as §1

[4] = qHTS for Inhibitors of Plasmodium falciparum (HB3) proliferation (AID 504318); also: nearly all actives have a fitted effect of over 60% in size
How it was run: as §1

[5] = qHTS for Inhibitors of Plasmodium falciparum (CP250) proliferation (AID 504320)
How it was run: as §1

[6] = target: Atrial natriuretic peptide receptor 1 (Homo sapiens) (UniProt P16066); assay: Natriuretic polypeptide receptor (hNpr1) antagonism - Pilot CMLD screen (AID 1347052; calls by dose curve;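 also: HEK293 cells with hNpr1 stimulated by hNppA peptide at 0.1 nM; cGMP level read as GloSensor luciferase luminescence after agonist stimulation; series mostly up to about 9.2 µM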)
Atrial natriuretic peptide receptor 1 (Homo sapiens), sequence (P16066 whole entry, looked up): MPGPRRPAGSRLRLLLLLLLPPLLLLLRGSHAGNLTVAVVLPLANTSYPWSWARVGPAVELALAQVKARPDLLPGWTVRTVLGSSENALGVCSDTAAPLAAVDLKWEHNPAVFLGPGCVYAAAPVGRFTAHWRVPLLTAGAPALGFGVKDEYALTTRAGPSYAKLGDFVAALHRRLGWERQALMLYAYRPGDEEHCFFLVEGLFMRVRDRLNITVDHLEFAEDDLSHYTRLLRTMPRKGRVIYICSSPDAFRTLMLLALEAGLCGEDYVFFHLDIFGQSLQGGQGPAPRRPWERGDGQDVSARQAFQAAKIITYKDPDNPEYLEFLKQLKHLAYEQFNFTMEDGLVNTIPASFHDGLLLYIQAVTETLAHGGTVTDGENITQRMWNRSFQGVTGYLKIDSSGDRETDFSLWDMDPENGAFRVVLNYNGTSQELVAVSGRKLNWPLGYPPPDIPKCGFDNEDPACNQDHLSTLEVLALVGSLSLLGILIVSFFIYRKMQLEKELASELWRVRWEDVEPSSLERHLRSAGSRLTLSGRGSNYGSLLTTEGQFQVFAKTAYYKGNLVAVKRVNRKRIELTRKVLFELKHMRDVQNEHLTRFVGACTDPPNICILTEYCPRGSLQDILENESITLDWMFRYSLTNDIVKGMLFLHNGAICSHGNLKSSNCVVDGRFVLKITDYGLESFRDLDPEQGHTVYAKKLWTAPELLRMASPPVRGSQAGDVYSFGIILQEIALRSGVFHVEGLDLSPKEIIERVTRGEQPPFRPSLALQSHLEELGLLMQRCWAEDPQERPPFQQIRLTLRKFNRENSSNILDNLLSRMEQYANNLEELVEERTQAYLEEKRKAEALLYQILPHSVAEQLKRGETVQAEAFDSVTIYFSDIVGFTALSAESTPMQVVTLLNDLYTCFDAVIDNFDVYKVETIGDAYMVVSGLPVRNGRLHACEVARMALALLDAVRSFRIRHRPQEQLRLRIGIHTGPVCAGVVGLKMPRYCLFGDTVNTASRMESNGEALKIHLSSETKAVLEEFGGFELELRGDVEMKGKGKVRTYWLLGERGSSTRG

[7] = target: Cytochrome P450 2C9 (Homo sapiens) (UniProt P11712); assay: qHTS Assay for Inhibitors and Substrates of Cytochrome P450 2C9 (AID 883); also: nearly all actives have a fitted effect of over 60% in size
Cytochrome P450 2C9 (Homo sapiens), sequence (P11712 whole entry, looked up): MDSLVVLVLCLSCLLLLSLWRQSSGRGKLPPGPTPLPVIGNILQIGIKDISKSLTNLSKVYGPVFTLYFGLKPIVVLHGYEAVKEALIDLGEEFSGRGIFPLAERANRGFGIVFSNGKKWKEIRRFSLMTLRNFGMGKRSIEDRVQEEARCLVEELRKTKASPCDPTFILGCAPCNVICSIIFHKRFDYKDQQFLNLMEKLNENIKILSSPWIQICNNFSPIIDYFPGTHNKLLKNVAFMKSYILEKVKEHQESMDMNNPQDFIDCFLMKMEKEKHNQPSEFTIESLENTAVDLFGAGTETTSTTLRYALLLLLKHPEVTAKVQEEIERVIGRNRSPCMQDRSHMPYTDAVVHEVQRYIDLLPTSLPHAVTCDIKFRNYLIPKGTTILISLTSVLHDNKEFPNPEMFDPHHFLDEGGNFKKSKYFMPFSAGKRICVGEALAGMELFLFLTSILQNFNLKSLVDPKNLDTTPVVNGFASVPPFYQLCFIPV
How it was run: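 Signal: luciferase luminescence reporting luciferin produced by CYP2C9. Conditions: 10nM enzyme, Luciferin-H 100uM at KM, 25mM KPO4, 37C, 60 min NADPH-driven reaction. Reference: 57uM sulphaphenazole as 100% inhibition.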

[8] = target: Cytochrome P450 3A4 (Homo sapiens) (UniProt P08684); assay: qHTS Assay for Inhibitors and Substrates of Cytochrome P450 3A4 (AID 884); also: series mostly up to about 57 µM; nearly all actives have a fitted effect of over 50% in size
Cytochrome P450 3A4 (Homo sapiens), sequence (P08684 whole entry, looked up): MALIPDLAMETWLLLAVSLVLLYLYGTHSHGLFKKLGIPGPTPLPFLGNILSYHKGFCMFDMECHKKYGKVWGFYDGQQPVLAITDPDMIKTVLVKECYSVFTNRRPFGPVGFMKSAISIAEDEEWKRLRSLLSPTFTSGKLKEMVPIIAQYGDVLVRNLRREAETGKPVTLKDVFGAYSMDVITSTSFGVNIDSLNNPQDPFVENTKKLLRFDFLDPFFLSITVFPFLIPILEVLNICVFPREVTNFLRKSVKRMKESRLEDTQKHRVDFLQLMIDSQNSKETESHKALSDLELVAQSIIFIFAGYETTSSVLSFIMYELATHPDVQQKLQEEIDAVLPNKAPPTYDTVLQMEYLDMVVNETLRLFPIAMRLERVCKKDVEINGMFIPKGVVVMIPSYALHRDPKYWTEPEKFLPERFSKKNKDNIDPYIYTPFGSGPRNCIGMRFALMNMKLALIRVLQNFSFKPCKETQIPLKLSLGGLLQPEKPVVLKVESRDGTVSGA
How it was run: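 20 nM human CYP3A4 with 25 uM Luciferin-PPXE (at KM) in 200 mM KPO4, preincubated 10 min with compound; NADPH regeneration started a 60 min RT reaction. Luciferin detected by luminescence, normalized to 57 uM ketoconazole as full inhibition.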

[9] = target: Cytochrome P450 2D6 (Homo sapiens) (UniProt P10635); assay: qHTS Assay for Inhibitors and Substrates of Cytochrome P450 2D6 (AID 891);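 also: luciferin methyl ether substrate demethylated by CYP2D6 with NADPH regeneration; nearly all actives have a fitted effect of over 60% in size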
Cytochrome P450 2D6 (Homo sapiens), sequence (P10635 whole entry, looked up): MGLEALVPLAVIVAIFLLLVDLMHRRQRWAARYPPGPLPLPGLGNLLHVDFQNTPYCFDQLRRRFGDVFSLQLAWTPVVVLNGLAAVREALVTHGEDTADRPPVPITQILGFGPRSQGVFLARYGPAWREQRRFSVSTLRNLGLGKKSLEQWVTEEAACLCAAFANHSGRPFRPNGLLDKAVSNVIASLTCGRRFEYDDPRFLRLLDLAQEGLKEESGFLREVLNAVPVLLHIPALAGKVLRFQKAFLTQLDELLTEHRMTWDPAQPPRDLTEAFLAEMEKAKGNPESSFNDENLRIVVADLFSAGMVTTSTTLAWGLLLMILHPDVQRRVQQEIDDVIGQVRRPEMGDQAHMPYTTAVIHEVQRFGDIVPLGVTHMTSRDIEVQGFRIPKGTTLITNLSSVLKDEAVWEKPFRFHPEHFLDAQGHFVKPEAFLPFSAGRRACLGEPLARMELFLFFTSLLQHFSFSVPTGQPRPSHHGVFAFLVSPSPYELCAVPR
How it was run: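 Human CYP2D6 (5 nM) with 30 uM Luciferin-ME EGE (at Km) in 100 mM KPO4, compound preincubated 10 min, then NADPH regeneration system for 60 min at room temperature. Luciferin read by luminescence; normalized to 1.43 uM quinidine.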

[10] = target: Cytochrome P450 2C19 (Homo sapiens) (UniProt P33261); assay: qHTS Assay for Inhibitors and Substrates of Cytochrome P450 2C19 (AID 899); also: nearly all actives have a fitted effect of over 60% in size
Cytochrome P450 2C19 (Homo sapiens), sequence (P33261 whole entry, looked up): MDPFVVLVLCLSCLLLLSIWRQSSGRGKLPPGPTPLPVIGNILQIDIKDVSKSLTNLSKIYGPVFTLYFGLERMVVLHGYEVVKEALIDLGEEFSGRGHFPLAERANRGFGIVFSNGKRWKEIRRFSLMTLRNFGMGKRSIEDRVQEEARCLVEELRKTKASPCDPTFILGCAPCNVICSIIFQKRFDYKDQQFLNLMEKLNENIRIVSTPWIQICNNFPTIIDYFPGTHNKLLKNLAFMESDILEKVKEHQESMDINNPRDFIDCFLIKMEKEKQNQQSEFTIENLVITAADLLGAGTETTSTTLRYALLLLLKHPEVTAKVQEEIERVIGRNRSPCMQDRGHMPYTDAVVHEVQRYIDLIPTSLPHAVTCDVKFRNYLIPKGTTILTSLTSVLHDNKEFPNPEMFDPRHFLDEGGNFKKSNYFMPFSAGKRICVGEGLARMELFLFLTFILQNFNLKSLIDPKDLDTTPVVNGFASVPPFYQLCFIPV
How it was run: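 Signal comes from luciferase acting on luciferin released by CYP2C19-mediated hydroxylation of Luciferin-H EGE, 10uM (KM). Assay mix: 5nM enzyme, 50mM KPO4; 60 min at 37C with NADPH regeneration. Data normalized against 57uM ketoconazole.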

[11] = target: Cytochrome P450 3A4 (Homo sapiens) (UniProt P08684); assay: qHTS Assay for Activators of Cytochrome P450 3A4 (AID 885); also: nearly all actives have a fitted effect of over 65% in size
How it was run: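 Steps: enzyme/substrate mix dispensed; compound added, 10 min RT; NADPH regeneration solution added, 60 min RT; luciferin detection buffer stops reaction; 20 min later luminescence measured.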

For `C[C@H]1C(C(=O)N2CCCC2)=Cc2[nH]c(=O)[nH]c2C=C1c1ccccc1`, the Potency [1] was “inactive”, the Potency [2] was “inactive” and the Potency [3] was “inactive”. The Potency [4] was “inactive”, the Potency [5] was “inactive” and the Potency [6] was “inactive”.

With `O=C1C=C(c2ccccc2)CCC1` the Potency [1] was “inactive”, the Potency [2] was “inactive” and the Potency [3] was “inactive”. The Potency [4] was “inactive”, the Potency [5] was “inactive” and the Potency [6] was “inactive”.

In the case of `C=CCCN1C=C(C(=O)OCC)C(c2ccccc2)NC1=O` (stereo unspecified), the Potency [1] is reported as “inactive”, the Potency [2] is reported as “inactive” and the Potency [3] is reported as “inactive”. The Potency [5] was “inactive” and the Potency [6] was “inactive”.

With `COC(=O)c1ccccc1C[C@]1(C(=O)OC)C=C[C@H](C)[C@@H](c2ccccc2)N1C(=O)C(F)(F)F` the Potency [1] was “inactive”, the Potency [2] was “inactive” and the Potency [3] was “inactive”. For the same compound, the Potency [4] was “inactive”, the Potency [5] was “inactive” and the Potency [6] was “inactive”.

In the case of `Cc1ccc(S(=O)(=O)NC(CCc2ccccc2)CC(=O)C(C)(C)C)cc1` (stereo unspecified), the Potency [1] is reported as “inactive”, the Potency [2] is reported as “inactive” and the Potency [3] is reported as “inactive”. The Potency [5] was “inactive” and the Potency [6] was “inactive”.

For `COC[C@@H](O)[C@H]1OCc2cccc(OC)c2[C@H]1C=Cc1ccccc1`, the Potency [1] was “inactive”, the Potency [2] was “inactive” and the Potency [3] was “inactive”. For the same compound, the Potency [4] was “inactive”, the Potency [5] was “inactive” and the Potency [6] was “inactive”.

Compound `C=CCC1(O)C=CCC2C3C4C(OC(C)(C)C)C2C1C34` (stereo unspecified) has an activity change, negative = inhibition [7] of -12.7% [at 11.4 µM], an activity change, negative = inhibition [8] of -11.8% [at 11.4 µM] and an activity change, negative = inhibition [9] of -4.54% [at 11.4 µM]. For the same compound, the activity, negative = inhibition [10] was -32.4% [at 11.4 µM], the Potency [1] was “inactive” and the Potency [2] was “inactive”. The Potency [3] was “inactive”, the Potency [4] was “inactive” and the Potency [5] was “inactive”. The Potency [6] was “inactive”.

With `C=CCC1(c2ccccc2)Oc2ccccc2-c2nc3cc(Cl)c(Cl)cc3nc21` (stereo unspecified) the activity change, negative = inhibition [7] was -6.17% [at 11.4 µM] and 38.3% [at 11.4 µM], the activity change, negative = inhibition [8] was -17.8% [at 11.4 µM] and -22.2% [at 11.4 µM] and the activity change, negative = inhibition [9] was 2.78% [at 11.4 µM] and 6.33% [at 11.4 µM]. For the same compound, the activity, negative = inhibition [10] was 39.4% [at 11.4 µM] and 70.5% [at 11.4 µM], the Potency [1] was “inactive” and the Potency [2] was “inactive”. The Potency [3] was “inactive”, the Potency [4] was “inactive” and the Potency [5] was “inactive”. The Potency [6] was “inactive”.

For `CCN1C(=O)NC(c2cccc(C(F)(F)F)c2)C(C(C)=O)=C1C` (stereo unspecified), the Potency [1] was “inactive”, the Potency [2] was “inactive” and the Potency [3] was “inactive”. For the same compound, the Potency [4] was “inactive”, the Potency [5] was “inactive” and the Potency [6] was “inactive”.

With `COC1=C[C@H](C(=O)NCCOC(C)=O)[C@@]2(C)Cc3ccccc3[C@@H]2CC1=O` the Potency [1] was “inactive”, the Potency [2] was “inactive” and the Potency [3] was “inactive”. For the same compound, the Potency [4] was “inactive”, the Potency [5] was “inactive” and the Potency [6] was “inactive”.

For `CCOC(=O)OC[C@H]1O[C@H](C#Cc2ccc(C)cc2C)C=C[C@H]1OC(=O)OCC`, the Potency [1] was “inactive”, the Potency [2] was “inactive” and the Potency [3] was “inactive”. The Potency [5] was “inactive” and the Potency [6] was “inactive”.

In the case of `CCCNC(=O)OC[C@H]1O[C@H](CCON=C2c3cc(OC)ccc3O[C@H](c3cccc(OC)c3)[C@H]2O)C=C[C@H]1Oc1ccc(OC)cc1`, the Potency [1] is reported as “inactive”, the Potency [2] is reported as “inactive” and the Potency [3] is reported as 1690 nM (active). The Potency [5] was “inactive” and the Potency [6] was “inactive”.

With `C[C@@H]1C=CCCO[C@]12C(=O)Nc1ccccc12` the Potency [1] was “inactive”, the Potency [2] was “inactive” and the Potency [3] was “inactive”. The Potency [4] was “inactive”, the Potency [5] was “inactive” and the Potency [6] was “inactive”.

In the case of `CC(=O)OC[C@H]1O[C@H](CC=NOC[C@@H](C)[C@H](OCc2ccccc2)C(C)C)C=C[C@@H]1OC(C)=O`, the Potency [1] is reported as “inactive”, the Potency [2] is reported as “inactive” and the Potency [3] is reported as “inactive”. The Potency [4] was “inactive”, the Potency [5] was “inactive” and the Potency [6] was “inactive”.

With `CC=COC(=O)N[C@@H](c1ccccc1)[C@]1(C(C)=O)CCOC1=O` the Potency [1] was “inactive”, the Potency [2] was “inactive” and the Potency [3] was “inactive”. The Potency [5] was “inactive” and the Potency [6] was “inactive”.

With `CON(C)C(=O)c1nnc2c3ccccc3n(S(=O)(=O)c3ccc(C)cc3)c2n1` the activity change, positive = activation [11] was -39.7% [at 11.4 µM] and -50.5% [at 11.4 µM], the Potency [1] was “inactive” and the Potency [2] was “inactive”. The Potency [3] was “inactive”, the Potency [4] was “inactive” and the Potency [6] was “inactive”.

In the case of `C=CCOC(=O)C(C(C)=O)[C@@H](NC(=O)OC)c1ccc(Cl)cc1` (stereo partly specified), the Potency [1] is reported as “inactive”, the Potency [2] is reported as “inactive” and the Potency [3] is reported as “inactive”. For the same compound, the Potency [5] was “inactive” and the Potency [6] was “inactive”.

With `COC(=O)C(C(C)=O)[C@@H](NC(=O)NCc1ccccc1)c1ccccc1` (stereo partly specified) the Potency [1] was “inactive”, the Potency [2] was “inactive” and the Potency [3] was “inactive”. The Potency [5] was “inactive” and the Potency [6] was “inactive”.

In the case of `COC(=O)C1=C(C)N(Cc2ccccc2)C(=NCc2ccc(OC)cc2)NC1c1ccccc1` (stereo unspecified), the Potency [1] is reported as “inactive”, the Potency [2] is reported as “inactive” and the Potency [3] is reported as “inactive”. The Potency [4] was “inactive”, the Potency [5] was “inactive” and the Potency [6] was “inactive”.

For `CN1c2ccccc2[C@@]2(O)C(=O)[C@@]1(C)[C@@H]1c3ccccc3C[C@H]12`, the Potency [1] was “inactive”, the Potency [2] was “inactive” and the Potency [3] was “inactive”. For the same compound, the Potency [4] was “inactive”, the Potency [5] was “inactive” and the Potency [6] was “inactive”.

In the case of `COc1ccc(COC(=O)NN=C2C[C@@H](O)[C@@H](O)[C@@H]3[C@H]4C(=O)N(C[C@@H]5CCCO5)C(=O)[C@@H]4CC[C@@H]23)cc1`, the Potency [1] is reported as “inactive”, the Potency [2] is reported as “inactive” and the Potency [3] is reported as “inactive”. For the same compound, the Potency [5] was “inactive” and the Potency [6] was “inactive”.

In the case of `CCCCC1=CC2=C(c3ccco3)C(=O)C(C)(OC(=O)c3ccc(OC)cc3)C(=O)C2=CN1c1ccc(OC)cc1` (stereo unspecified), the activity, negative = inhibition [1] is reported as -0.773% [at 1.12 µM], the Potency [2] is reported as “inactive” and the Potency [3] is reported as “inactive”. For the same compound, the Potency [5] was “inactive” and the Potency [6] was “inactive”.

In the case of `C#CCCOC(=O)N1C2=NC(C(=O)OC)=C(C(=O)OC)[C@@H]3N(CC=C)c4ccccc4[C@]23C[C@H]1C(=O)OC`, the activity, negative = inhibition [1] is reported as 5.23% [at 1.12 µM], the Potency [2] is reported as “inactive” and the Potency [3] is reported as “inactive”. The Potency [5] was “inactive” and the Potency [6] was “inactive”.

For `CN1c2ccccc2[C@@]2(O)C(=O)[C@@]1(C)[C@@H]1C=CCC[C@H]12`, the Potency [1] was “inactive”, the Potency [2] was “inactive” and the Potency [3] was “inactive”. The Potency [5] was “inactive” and the Potency [6] was “inactive”.
